Screens from PubChem.
Vif-A3G inh: inhibitors of Vif-APOBEC3G interaction; Q9HC16; Potency, µM (series often up to 46.1 µM), for the others: top-dose activity, negative = active, hits mostly inhibitors; AID 602310; 0.076% of 410,000 active; HeLa A3G-eYFP + Vif (tagged APOBEC3G with the HIV-1 protein that degrades it), YFP fluorescence, overnight; note: potency is the fitted concentration of half-maximal effect; % is set by controls: 0 for no effect and ±100 for the full control effect; nearly all actives have a fitted effect of over 60% in size
Target sequence (Q9HC16 whole entry, looked up): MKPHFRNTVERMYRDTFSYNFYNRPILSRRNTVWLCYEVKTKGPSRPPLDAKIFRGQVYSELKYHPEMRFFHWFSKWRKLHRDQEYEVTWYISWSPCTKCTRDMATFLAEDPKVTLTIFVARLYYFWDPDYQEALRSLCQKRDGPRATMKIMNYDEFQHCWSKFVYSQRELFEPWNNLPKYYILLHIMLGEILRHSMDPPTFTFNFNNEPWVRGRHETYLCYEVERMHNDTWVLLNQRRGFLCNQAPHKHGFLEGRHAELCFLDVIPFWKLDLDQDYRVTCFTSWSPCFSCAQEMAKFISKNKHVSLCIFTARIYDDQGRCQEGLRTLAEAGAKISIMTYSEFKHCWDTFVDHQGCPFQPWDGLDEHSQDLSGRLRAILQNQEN
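HeLa cells stably expressing Vif and C-terminally eYFP-tagged A3G, seeded overnight at 37 deg C, then exposed to compound by pintool overnight at 37 deg C. Rise in yellow fluorescence (Ex 488/Em 500-530, Acumen) marks blocked Vif-driven A3G degradation.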
TSG101-PTAP inh: blocks PTAP/TSG101 interaction to inhibit HIV-1 budding. Q99816. Fluorescence polarization, FITC-PTAP peptide / Tsg101 binding. Potency, µM (titrated, usually from 115 µM), inactives show at the top dose activity change, negative = inhibition, actives largely listed as inhibitors. 340,000 tested, under 10 active. AID 493005; active = well fitted inhibition curve with a large enough effect in the main read-out, with a control signal flat, not every such curve was filed as active; inconclusive = small, poorly fitted or top-dose-only effect, or effect the other way, or a change in a side signal; inactive = no such curve, though single readings can be large or run the other way; note: potency is the fitted concentration of half-maximal effect; % of control where 0% means no effect
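Tsg101 binding domain (10 uM final) was mixed with compound and a FITC-labeled PTAP peptide (50 nM final) in HEPES pH 7.5 buffer with NaCl, Tween 20, EDTA and TCEP; fluorescence polarization was read after 20 min at r.t.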
Vif-APOBEC3F blk: inhibitors of Vif-A3F interaction. HeLa A3F-eYFP + Vif (tagged APOBEC3F with the HIV-1 protein that degrades it), YFP fluorescence increase. Potency, µM (series often up to 46.1 µM), for inactives: at the highest dose activity, negative = active. 0.2% of 390,000 active. AID 602313; note: potency is the fitted concentration of half-maximal effect; % of control where 0% means no effect; nearly all actives have a fitted effect of over 65% in size
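Fluorescence increase (Ex 488/Em 500-530) after overnight compound treatment at 37 deg C flags inhibition of Vif-driven A3F-eYFP loss in stable HeLa A3F-eYFP/Vif cells seeded overnight beforehand.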
ASM inhibitor: inhibitors of human secretory acid sphingomyelinase; P17405; placental ASM, HMU-PC fluorogenic substrate, 60 min; Potency, µM (titrated, usually from 57.5 µM), inactives show top-dose activity change, negative = inhibition, most hits filed as inhibitors; 0.006% of 340,000 active; AID 504937; note: potency is the fitted concentration of half-maximal effect
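Fluorescence read-out (Ex 386 nm, Em 447 nm) after stopping the reaction at pH 10. Enzyme: ASM from human placenta; substrate HMU-PC0, 9 uM final; 60 min, 37 °C. Compound preincubation 10 min, ambient temperature.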
pAkt inh: inhibitors of Akt phosphorylation. AID 651550. activity change, % for hits at 50 µM. 0.32% of 360,000 active. Neuro2A IGF-stimulated pAkt S473 HTRF, 20 min; stronger effect = lower value; in the data active = activity change below about -80%; inconclusive = mostly about -51% to -80%; note: % is set by controls: 0 for no effect and ±100 for the full control effect
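Single-point screen (50 µM final compound) in Neuro2A cells stimulated 20 min with 6 nM IGF at 37 deg C. After lysis, Ser473-phosphorylated Akt read by HTRF (ex 330 nm, em 615/665 nm) as the 665/615 ratio.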
ALOX12 inh: ALOX12 (human) lipoxygenase inhibition | purified 12hLO, xylenol orange hydroperoxide absorbance | Potency, µM (series often up to 108 µM), for the others: at the top dose activity change, negative = inhibition, most hits filed as inhibitors | 1.1% of 580,000 active; note: potency is the fitted concentration of half-maximal effect; % is set by controls: 0 for no effect and ±100 for the full control effect
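Purified human 12hLO (150 nM final) in 25 mM Hepes, 0.01% Triton X-100, pH 7.0 was preincubated 15 min at room temperature with compound. Then 40 uM arachidonic acid was added, 30 min. Hydroperoxide was read by Fe-XO absorbance ratio 573/405 nm.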
* marks the source's active call; other numbers are inactive results; i = inactive; ? = inconclusive; nt = not tested or not shown; [ ] = dose if it differs, or a comment. A selection: hits, their analogues and other compounds. The true share with any hit is near 1.4%. Unless noted, calls come from the whole dose curve; as a rule, active = well fitted curve in the direction sought with a large enough effect; inconclusive = small, poorly fitted or top-dose-only effect, or another doubt; inactive = no such curve, though single readings can be large; an effect the other way counts as inactive or inconclusive.

SMILES | Vif-A3G inh | TSG101-PTAP inh | Vif-APOBEC3F blk | ASM inhibitor | pAkt inh | ALOX12 inh
CN(Cc1ccccc1)c1nc(-c2cccnc2)nc2ccccc12 | nt | nt | nt | nt | nt | 2%
COc1ccc(-c2cc3c(=O)n(CCNC(=O)c4ccoc4)ccn3n2)cc1 | nt | nt | nt | nt | nt | 61%
Oc1ccc(CCc2n[nH]c(=S)n2-c2ccc(F)cc2)cc1 | 3% | -3% | 4% | 0% | i | 25µM*
CC(C)c1ccc(CC(=O)N2CCCc3ncc(C(=O)NCc4cccnc4)cc32)cc1 | nt | nt | nt | nt | nt | 30%[176 µM]
CC1(C)CC(=O)C2=C(C1)c1c(ccc3ccccc13)NC2c1cc([N+](=O)[O-])cc([N+](=O)[O-])c1O (stereo not drawn) | -11% | -9% | ? | 6% | i | 40µM*
CC(=O)N[C@H]1C[C@@H](c2nc(-c3ccc4c(c3)OCO4)no2)N(C)C1 | nt | nt | nt | nt | nt | -1%[176 µM]
Cc1nc2cc(-c3ccccc3)nn2c(C)c1CCC(=O)NCCC(C)C | nt | nt | nt | nt | nt | 8%
O=C(Nc1ccc(N2CCOCC2)c2nonc12)C1CCCC1 | 2% | 2% | 2% | -6% | i | -12%
O=S(=O)(c1ccccc1)N1CCN(Cc2c(O)ccc3ccccc23)CC1 | -1% | 0% | -11% | 1% | i | 7.1µM*
Cc1ccc(C(=O)Nc2nnc(NC(=S)Nc3ccccc3)s2)cc1 | -2% | -4% | 6% | -13% | i | 40µM*
O=[N+]([O-])c1cc(S(=O)(=O)Nc2ccccc2)ccc1N1CCN(c2ccc(O)cc2)CC1 | 0% | 2% | -1% | -1% | i | 25µM*
CCCNC(=O)N[C@@H]1CCC[C@@H](C(=O)N(CC)CC)CC(=O)N(C)C1 | nt | nt | nt | nt | nt | 40µM*
CCc1ccccc1NC(=O)C1CC1 | nt | nt | nt | nt | nt | 0.79µM*
CCSc1nnc(-c2ccncc2)o1 | -1% | -2% | 0% | -3% | i | 0%
CSc1nsc(/C=C/Nc2ccc(O)cc2C)c1C#N | ? | 20% | 10µM* | 78% | i | 35µM*
Cc1ccc(Cn2c(C3CCN(C(=O)c4ccc(C#N)cc4)CC3)n[nH]c2=O)cc1 | nt | nt | nt | nt | nt | 6.3µM*
O=C(CSc1cnc2cc(S(=O)(=O)N3CCCCC3)ccc2n1)Nc1ccccc1 | nt | nt | nt | nt | nt | -22%
Nc1cccc(OCC2CCCO2)c1 (stereo not drawn) | nt | nt | nt | nt | nt | 7.1µM*
c1ccc2[nH]c(-c3ccnc4ccccc34)nc2c1 | -14% | -3% | -4% | 80% | i | ?
COc1ccc(S(=O)(=O)C(C#N)c2nc3ccccc3nc2N2CCCCC2)cc1 (stereo not drawn) | -19% | -11% | -11% | 93% | i | ?
NC[C@H]1O[C@@H](CO)[C@@H](O)[C@H]1N1CCN(c2ncccn2)CC1 | nt | nt | nt | nt | nt | 20µM*
COc1ccc2c(c1)[N+](C)(C)C(C)(C)C=C2C | -1% | -2% | -3% | 8% | i | 32µM*
CC(C)NC(=O)N[C@H]1C[C@@H](c2nc(-c3ccc4c(c3)OCO4)no2)N(C)C1 | nt | nt | nt | nt | nt | 22µM*
